Compound activity: PubChem BioAssay, National Center for Advancing Translational Sciences (NCATS)
HEK293 cAMP cs: parental HEK293 cAMP activation (counter-screen); parental HEK293 CNG cAMP sensor, membrane potential fluorescence; Potency, µM (doses to about 57.1 µM), without a hit: top-dose activation, most hits filed as activators; hit rate 2.5% among 73,000; note: % of control where 0% means no effect; nearly all actives have a fitted effect of over 55% in size
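Parental HEK 293 cells stably expressing a modified CNG channel (no TSHR) report cAMP rise as membrane depolarization. Membrane potential dye with 100 uM RO 20-1724 was loaded for 60 min at room temperature, then compound added for 30 min; fluorescence read at 590 nm.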
Tau fil binding: binds recombinant human tau filaments | P10636 | recombinant tau filaments, thioflavin S fluorescence, 15 h; filaments grown with octadecylsulfate alongside compound | Potency, µM (highest dose often 57.1 µM), inactives show at the highest dose activity change, negative = inhibition | hit rate 2% among 71,000;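 note: % is set by controls: 0 for no effect and ±100 for the full control effect; actives lower thioflavin S fluorescence by blocking filaments or displacing dye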
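Tau 2 uM in ThS buffer dispensed; compound added; 60 uM ODS added (finals 1 uM tau, 30 uM ODS); 15 h 37 C; fluor ex450/em510.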
ERK AVP inh: inhibitors of vasopressin-stimulated ERK signaling pathway. HEK293-V1b, vasopressin-stimulated pERK AlphaScreen. Potency, µM (doses to about 57.5 µM), inactives show top-dose activity, negative = inhibition, most hits filed as inhibitors. hit rate 0.99% among 72,000. AID 995; note: % is set by controls: 0 for no effect and ±100 for the full control effect; nearly all actives have a fitted effect of over 55% in size
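Overnight-seeded V1b-HEK293 cells in 1% FBS got compound, then vasopressin (25 nM final, 5 min, 37C), then lysis buffer. AlphaScreen detection of phospho-ERK; activity normalized to basal and full-stimulation controls.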
PK Bst: pyruvate kinase (B. stearothermophilus) modulation; hit rate 1.2% among 51,000; Potency, µM; purified pyruvate kinase, luminescence ATP production; ribose 5-phosphate activator present at AC10; in the data active = potency below about 11 µM; inconclusive = mostly about 12 µM to 25 µM;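 the screen sought inhibitors and activators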;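 note: scaled between full activation by ribose 5 phosphate and full inhibition by luteolin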
Luciferase inh: firefly luciferase inhibition | P08659 | purified firefly luciferase, luminescence, 8 min | Potency, µM (titrated, usually from 57.1 µM), for inactives: at the highest dose activity change, negative = inhibition, actives largely listed as inhibitors | hit rate 2.2% among 72,000 | AID 411; note: % is set by controls: 0 for no effect and ±100 for the full control effect; nearly all actives have a fitted effect of over 40% in size
Target sequence (P08659 whole entry, looked up): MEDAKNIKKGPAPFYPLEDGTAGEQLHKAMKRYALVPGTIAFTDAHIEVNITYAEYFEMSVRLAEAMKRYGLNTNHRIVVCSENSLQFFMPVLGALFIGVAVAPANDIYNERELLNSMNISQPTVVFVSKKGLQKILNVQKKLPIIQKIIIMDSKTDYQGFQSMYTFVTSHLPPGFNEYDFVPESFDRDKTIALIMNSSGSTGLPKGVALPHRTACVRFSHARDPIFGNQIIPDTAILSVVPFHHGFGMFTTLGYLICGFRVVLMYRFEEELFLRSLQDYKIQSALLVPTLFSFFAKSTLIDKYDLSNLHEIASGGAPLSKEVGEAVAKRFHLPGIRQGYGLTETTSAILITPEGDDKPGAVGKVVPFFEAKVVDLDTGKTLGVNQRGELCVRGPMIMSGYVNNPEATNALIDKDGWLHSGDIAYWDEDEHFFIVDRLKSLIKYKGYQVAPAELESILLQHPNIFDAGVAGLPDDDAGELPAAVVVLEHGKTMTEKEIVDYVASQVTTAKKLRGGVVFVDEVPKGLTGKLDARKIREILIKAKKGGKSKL
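qHTS concentration-response profiling: light output of P. pyralis luciferase with luciferin and 10 uM ATP, imidazole buffer pH 7.2. Read by luminescence after 8-min room-temperature incubation.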
TSHR ag: agonists of human thyroid stimulating hormone receptor; P16473; HEK293-CNG-TSHR cells (CNG channel as cAMP sensor), membrane potential dye, cAMP; Potency, µM (series often up to 57.1 µM), for the others: at the highest dose activation, hits mostly activators; hit rate 0.48% among 73,000; active = well fitted activation curve with a large enough effect in the main read-out, with a control signal flat, not every such curve was filed as active; inconclusive = small, poorly fitted or top-dose-only effect, or a change in a side signal; inactive = no such curve, though single readings can be large or run the other way; % of control where 0% means no effect;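 note: the control signal comes from parental cells without the receptor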
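HEK 293 cells stably expressing TSHR and a modified CNG channel, with CNG-only parental cells as counterscreen, were preloaded 60 min at room temperature with membrane potential dye containing 100 uM RO 20-1724. Compound exposure was 30 min, and depolarization was read as fluorescence at 590 nm.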
* = called active by the depositor; i = inactive; ? = inconclusive; · = no result given; ! = a repeat was not active; [ ] = dose if it differs, or a comment. An excerpt weighted towards active compounds, which were near 7.2% of everything screened. Unless noted, calls come from the whole dose curve; as a rule, active = well fitted curve in the direction sought with a large enough effect; inconclusive = small, poorly fitted or top-dose-only effect, or another doubt; inactive = no such curve, though single readings can be large; an effect the other way counts as inactive or inconclusive. Potency is the fitted concentration of half-maximal effect.

SMILES	HEK293 cAMP cs	Tau fil binding	ERK AVP inh	PK Bst	Luciferase inh	TSHR ag
COCCn1c(=S)[nH]c2cc(C(=O)N3CCc4ccccc43)ccc2c1=O	15.8µM*	-16.4%	?	>57	3.9%	?
Cc1cccn2c(=O)c3cc(C(=O)NCc4ccco4)c(=N)n(C(C)C)c3nc12	-29.2%	90.3%	-15.6%	·	-0.8%	-31.2%
COC(=O)Cn1c(C(=O)N2CCCC2)cc2c1C[C@H]1CN(C(=O)c3ccccc3)[C@@](Cc3ccccc3)(C(=O)OC)[C@@H]21	20µM*	0.2%	-5.0%	·	·	?
COc1ccccc1C1CC(=O)Nc2cc3c(cc21)OCCO3 (stereo not given)	20.7%	-1.6%	1.5%	·	3.5%	·
N#Cc1cccc(-c2cc(-n3ccnc3)ncn2)c1	27.3%	2.8%	-28.6%	·	2.1%[2.29 µM]	1.6%
CC(C)[C@]1(Cl)CC[C@@H]2[C@]3(C)CCC[C@@](C)(C(=O)O)[C@H]3C[C@H](Cl)[C@@]2(Cl)[C@H]1Cl	16.8%[11.4 µM]	-6.1%[11.4 µM]	5.2%[11.5 µM]	·	3.3%[11.4 µM]	2.5%[11.4 µM]
COc1ccc(-c2oc(/N=C/N3CCOCC3)c(C#N)c2-c2ccc(OC)cc2)cc1	-11.7%	1µM*	?	·	-6.6%	-13.6%
Cc1ccc(-n2nc(C(=O)NCc3ccco3)c3c4ccccc4n(C)c3c2=O)cc1	3.98µM*	308.0%	-8.8%	>57	0.1%	?
O=C(Oc1ccccc1)N1CCN(c2ccc(F)cc2)CC1	28.2%[11.4 µM]	-12.2%[11.4 µM]	-13.8%	·	3.2%	7.7%[11.4 µM]
CC(=O)OC1CC[C@]2(C)C(CC(OC(C)=O)[C@]3(C)C2CC[C@@]2(C)C(c4ccoc4)OC(=O)C4O[C@]432)C1(C)C (stereo not given in full)	·	·	20.2%	·	·	·
COc1ccc(OC)c(NC(=O)C2COc3ccccc3O2)c1 (stereo not given)	56.8%	-6.2%	-8.6%	·	-1.6%	·
CCC1OC(=O)C(C)[C@@H](O[C@H]2C[C@@](C)(OC)C(O)C(C)O2)C(C)[C@@H](O[C@@H]2OC(C)CC(N(C)C)C2O)[C@](C)(O)CC(C)/C(=N\OCOCCOC)[C@H](C)C(O)[C@]1(C)O (stereo not given in full)	·	·	-24.1%	·	·	·
COc1ccc(OC)c(Nc2nc(N)nc(-c3cc4ccccc4o3)n2)c1	0.4%	63.7%	-7.6%	>57	-2.9%	-21.5%
Nc1cc(Cl)c(N)cc1Cl	1.9%	25.1µM*	-19.2%	·	-2.5%	-1.2%
CC(N)=O	11.3%	-13.4%	17.7%	·	-2.6%	6.3%
COc1ccc(CNC(=O)c2cc(-c3cccc(OC)c3)on2)cc1	26.3%	273.2%	-6.7%	·	-2.5%	21.2%
COc1ccc2c(c1)S/C(=C\C(=O)c1ccncc1)N2C	-8.6%	48.3%	-17.7%	·	5.01µM*	-14.5%
COc1cccc(C(=O)Nc2ccc(N(C)C)cc2)c1OC	-6.5%	?	?	i	15.8µM*	-7.2%
O=C(O)c1ccc(S(=O)(=O)c2ccc3c(c2)C(=O)N(Cc2ccco2)C3=O)cc1	16.8%	7.6%	-21.9%	>57	-0.2%	31.6µM*
COc1ccc(NC(=O)c2nc3nc(C)cc(C(F)F)n3n2)cc1OC	-3.7%	-19.2%	-12.2%	·	-1.3%	-2.1%
CCN1C(C)=C(C(=O)OC)C(c2ccccc2)N2C(=O)[C@](O)(C(=O)OC)C(c3ccccc3)C(C(=O)c3ccccc3)=C12 (stereo not given in full)	3.98µM*	·	-3.5%[11.5 µM]	·	·	?
CC1=C(C(=O)O)N2C(=O)[C@@H](NC(=O)[C@@H](N)C3=CCC=CC3)[C@@H]2SC1	-0.5%	5.5%	0.7%	·	-0.5%	6.2%
COC(=O)C1(CC(C)C)C=C2C(=C(c3ccccc3)C(=O)C2C)CN1 (stereo not given)	17.9%	79.4%	1.3%	·	·	0.9%
O=C(c1cccc(F)c1)N1CCC2(CCN(Cc3ccncc3)CC2)CC1	8.2%	3.4%	0.8%	·	-2.3%[11.4 µM]	6.8%
O=C(c1ccco1)N1CCC2(CC1)CCN(c1cccc(-c3ccccc3)c1)CC2	19.9%	-6.9%	-36.3%	·	1.7%[11.4 µM]	11.3%
SMILES	HEK293 cAMP cs	Tau fil binding	ERK AVP inh	PK Bst	Luciferase inh	TSHR ag
CCOc1ccccc1NC(=O)CSc1nc2c(c(=O)n1C)SC(C)C2 (stereo not given)	31.6µM*	3.3%	·	·	-2.1%	?
N#Cc1ccc(CN2CCC3(CC2)CCN(C(=O)c2cnccn2)CC3)cc1	?	7.6%	-14.6%	·	1.5%[11.4 µM]	?
Cc1ccccc1-c1coc2cc(O)ccc2c1=O	4.9%	-13.9%	-10.5%	>57	1.5%	-4.0%
Cc1ccc(-c2nc(-c3ccccc3)no2)c(Cl)c1	?	18.3%	39.7%	·	0.251µM*	?
Cc1ccccc1C(=O)Nc1ccc2c(c1)OCO2	3.6%	-2.0%	7.8%	?	15.8µM*	-0.9%
COc1ccc2c(=O)c3c(=O)n(Cc4ccco4)c(-c4ccc(C)cc4)nc3oc2c1	17.7%	10µM*	-16.6%	>57	-1.3%	27.5%
O=C(Nc1ccc(N2CCCC2)cc1)c1cccc(F)c1	?	-41.5%	-27.8%	?	3.16µM*	?
CN(CCc1ccc(Cl)c(Cl)c1)C[C@@H](O)COc1ccc(NS(C)(=O)=O)cc1	18.0%	3.2%	38.0%	·	-0.7%	12.4%
COc1ccc(CNc2cc(C)nc3ncnn23)c(OC)c1	3.98µM*	-4.0%	-7.4%	>57	2.9%	?
O=C(CSc1ccc(Cl)cc1)N1CCOCC1	2.4%	-5.5%	-3.6%	>57	-1.2%	-5.1%
CCC(C)n1cnc2c(c1=O)c1nc3ccccc3nc1n2-c1ccc2c(c1)OCCO2 (stereo not given)	5.1%	-10.3%	-8.3%	>57	1.4%	-1.0%
COc1ccc(NC(=O)N2CC[C@@]3(CCCNC3)C2)cc1	11.8%	-4.0%	10.5%	·	-1.3%[11.4 µM]	7.2%
Cc1ccn2cc(C(=O)Nc3ccc4c(c3)OCCO4)nc2c1	5.6%	2.4%	?	7*	6.31µM*	4.3%
c1ccc(CCc2ccccc2-c2nc(-c3cccnc3)no2)cc1	?	28.9%	3.3%	·	1.7%	?
CCCN1Cc2cccc(C(=O)Nc3ccc4c(c3)OCCO4)c2C1=O	-3.0%	40.6%	?	·	12.6µM*	2.9%
Cc1ccccc1Cn1ccc(NC(=O)c2cc3nc(-c4ccco4)cc(C(F)(F)F)n3n2)n1	-23.5%	-26.5%	19.4%	>57	2.9%	-9.0%
COc1cccc(Oc2c(C)oc3c(CN4CCOCC4)c(O)ccc3c2=O)c1	14.5%	0.6%	-3.8%	>57	0.6%	3.1%
CN1CCN(S(=O)(=O)c2ccc(N)cc2)CC1	19.2%	-10.0%	·	·	-4.5%	-3.9%
CC(=O)OC1CC2C(C)(C)C(=O)C3OC3[C@]2(C)C2CC[C@@]3(C)C(c4ccoc4)OC(=O)C4OC43[C@]12C (stereo not given in full)	·	·	5.4%	·	·	·
COc1ccccc1CNc1ccnc(-c2ccc(C(=O)N(C)C)cc2)n1	16.9%	1.2%	-14.2%	·	0.7%[2.29 µM]	·
CC(C)C(OC(=O)c1ccco1)C(=O)NCc1ccccc1 (stereo not given)	25.1µM*	5.8%	2.8%	>57	-0.8%	?
